Laboratory results from publication PMC5540273 (PLoS ONE, 2017).

Experiments:
Conditions in all cases: concentration: 1 μM, replicates: in singlicate; n = 1
CSK = tested on: CSK
CSNK1A1L = tested on: CSNK1A1L
CSNK1A1 = tested on: CSNK1A1
CSNK1D = tested on: CSNK1D
CSNK1E = tested on: CSNK1E
CSNK1G1 = tested on: CSNK1G1
CSNK1G2 = tested on: CSNK1G2
CSNK1G3 = tested on: CSNK1G3
CSNK2A1 = tested on: CSNK2A1
CSNK2A2 = tested on: CSNK2A2
CTK = tested on: T1, CTK
T1 construct: gene MATK

DAPK1 = tested on: DAPK1
DAPK2 = tested on: DAPK2
DAPK3 = tested on: DAPK3
DCAMKL1 = tested on: T2, DCAMKL1
T2 construct: gene DCLK1

DCAMKL2 = tested on: T3, DCAMKL2
T3 construct: gene DCLK2

DCAMKL3 = tested on: T4, DCAMKL3
T4 construct: gene DCLK3

DDR1 = tested on: DDR1
DDR2 = tested on: DDR2
DLK = tested on: T5, DLK
T5 construct: gene MAP3K12
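Further: KINOMEscan kinase panel screen.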

SMILES	%Inh (CSK) [%]	%Inh (CSNK1A1L) [%]	%Inh (CSNK1A1) [%]	%Inh (CSNK1D) [%]	%Inh (CSNK1E) [%]	%Inh (CSNK1G1) [%]	%Inh (CSNK1G2) [%]	%Inh (CSNK1G3) [%]	%Inh (CSNK2A1) [%]	%Inh (CSNK2A2) [%]	%Inh (CTK) [%]	%Inh (DAPK1) [%]	%Inh (DAPK2) [%]	%Inh (DAPK3) [%]	%Inh (DCAMKL1) [%]	%Inh (DCAMKL2) [%]	%Inh (DCAMKL3) [%]	%Inh (DDR1) [%]	%Inh (DDR2) [%]	%Inh (DLK) [%]
Nc1cccc(-c2ccc3c(N)n[nH]c3c2)n1 [GSK2192730]	15	0	77	0	39	4	0	19	27	42	0	27	2	28	0	0	0	0	0	0
CC[C@@H]1CO[C@H](C(=O)Nc2ccccc2)CN1c1cc(-c2ccc3c(N)n[nH]c3c2)nc(NC)n1 [GSK2376236]	0	4	0	39	42	7	31	39	12	10	0	17	37	47	2	0	90	0	11	0
CCn1c(-c2ccccc2)nc2cnccc21 [SB-733416]	0	11	0	2	24	0	0	11	0	1	6	0	0	18	15	1	33	16	13	16
CS(=O)(=O)CCNCc1nc(-c2ccc3ncnc(Nc4ccc(OCc5ccccc5)c(Cl)c4)c3c2)cs1.Cl [GW582764]	0	9	0	10	15	0	0	13	0	0	0	0	0	0	13	0	6	99.8	40	50
O=C(Nc1n[nH]c2nc(-c3ccco3)c(Br)cc12)C1CCN(Cc2ccccc2)C1.O=C(O)[C@H](O)[C@@H](O)C(=O)O (centres unmarked) [SB-742034]	11	8	21	28	0	4	32	0	22	37	71	0	28	17	14	7	20	0	0	0
O=C1NC(=O)C(c2ccc(Cl)cc2)=C1Nc1cccc(Cl)c1 [SB-317651]	0	16	22	0	0	0	0	88	0	0	16	8	0	18	18	0	17	0	16	16
Cc1ccccc1-c1cc(-c2c[nH]nc2-c2ccccn2)ccn1 [GW680061]	0	7	12	24	16	2	0	1	13	0	0	0	0	25	0	6	12	79	5	32
CNc1cc(-c2ccc3c(N)n[nH]c3c2)nc(N)n1 [GSK2224810]	4	0	8	9	12	7	0	28	19	22	0	18	17	37	16	0	28	0	13	29
COc1ccc(CSc2nnc(-c3ccc4nccn4c3)o2)cc1C(F)(F)F	0	0	18	0	0	15	0	0	0	21	0	0	0	1	8	0	0	13	0	0
Cc1cccc2c(-c3ccncn3)c(-c3ccc(F)cc3)nn12 [GW515532]	0	0	50	81	100	14	0	99.9	1	0	0	6	0	0	0	0	1	43	16	25
COC(=O)c1cccc(NC(=O)NC2CCN(c3ccnc(Nc4ccc(F)cc4)n3)C2)c1 (centres unmarked) [GSK1379725]	0	3	0	21	7	0	0	9	0	0	0	0	0	0	0	0	12	0	0	0
c1ccc(-c2ccnc3[nH]ccc23)cc1 [SB-693578]	0	20	0	1	42	90.3	0	5	0	0	0	0	0	19	16	0	0	23	26	37
CCc1ccc(-c2ccc3c(c2)-c2n[nH]cc2S(=O)(=O)N3C)cc1	0	0	0	32	0	0	0	0	0	0	0	24	7	0	34	0	13	0	9	0
Fc1ccc(-c2nc3n(c2-c2ccncc2)CCS3)cc1 [GI98581]	0	30	84	95.3	98.2	14	17	32	10	6	0	0	0	0	0	21	30	54	54	26
CC(C)c1cc(-c2ccc3c(N)n[nH]c3c2)nc(N)n1 [GSK2250882]	0	0	0	0	7	10	0	25	0	10	0	9	6	25	2	0	0	0	4	21
Cc1ccccc1Cn1ccn2c(=O)cc(N3CCOCC3)nc12 [GSK2269905]	0	0	0	4	28	0	0	22	0	0	0	0	0	0	0	7	4	0	0	0
